Experimental data: PubChem BioAssay (NCATS)
Values joined by “and” are separate entries in the source; they are usually repeats but may differ in a detail not shown here. Identical values can stand only once. Inconclusive results are not listed. Active and inactive are the calls of the source. Unless noted, the call rests on the fitted dose curve; in most records, active means well fitted curve in the direction sought with a large enough effect; inconclusive means small, poorly fitted or top-dose-only effect, or another doubt; inactive means no such curve, though single readings can be large; an effect the other way counts as inactive or inconclusive.

Assays:
[1] = target: M-phase phosphoprotein 8 (Homo sapiens) (UniProt Q99549); experiment: qHTS Validation Assay for Inhibitors for MPP8 Chromodomain Interactions with Methylated Histone Tails (AID 488949);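 further: AlphaScreen signal from MPP8 chromodomain bound to biotinylated H3K9me3 peptide; top concentration of the series differs between compounds; on the % scale 0 is the no-effect control and ±100 the full control effect; nearly all actives have a fitted effect of over 55% in size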
Outline: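 Disruption of the preformed MPP8–trimethyl-H3K9 peptide complex (both 50 nM, 30 min, RT) is measured after 30 min compound exposure, using AlphaScreen proximity beads; aurintricarboxylic acid titration serves as plate control.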

[2] = target: Chromobox protein homolog 1 (Homo sapiens) (UniProt P83916); experiment: qHTS Validation Assay for Inhibitors of HP1-beta Chromodomain Interactions with Methylated Histone Tails (AID 488953);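 further: loss of AlphaScreen luminescence from HP1-beta binding biotinylated H3K9me3 peptide; series mostly up to about 110 µM; on the % scale 0 is the no-effect control and ±100 the full control effect; nearly all actives have a fitted effect of over 50% in size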
Outline: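 Measured as loss of AlphaScreen luminescence from streptavidin donor and nickel acceptor beads (10 ug/mL final) bridging HP1-beta and biotin-H3(1-18)K9me3, each 50 nM. Compounds met the preassembled complex for 30 min at RT.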

[3] = target: Methanococcus maripaludis chaperonin (MmCpn) (UniProt Q6LX38); experiment: High-Throughput Screening for Modulators of Cytosolic Chaperonin Activity: MmCpn Primary Screen (AID 488978);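 further: 50 nM MmCpn enzyme hydrolysing 30 µM ATP at 37 °C; 0% is about no effect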
Outline: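 Measures ATPase turnover of the M. maripaludis chaperonin (50 nM final) against 30 uM ATP over 10 min at 37C, with compound added 5 min beforehand at room temperature. ADP is quantified by HTRF immunodetection.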

[4] = target: Transient receptor potential cation channel subfamily V member 1 (Homo sapiens) (UniProt Q8NER1); experiment: HTS Assay for Compounds that Act as Enhancers of the Vanilloid Receptor 1 (AID 488979); further: 0% is about no effect
Outline: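 TRPV1-expressing cells loaded with Fluo-8 calcium dye; compounds added and calcium influx read kinetically for 3 min (agonist phase), then capsaicin at EC20 added and read 2 min more for enhancement. Fluorescence ex 480/em 520 nm.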

[5] = target: Thyrotropin receptor (Homo sapiens) (UniProt P16473); experiment: qHTS Assay for Antagonists of the Thyroid Stimulating Hormone Receptor (AID 488980); further: series mostly up to about 58 µM; 0% is about no effect
Outline: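 Cells expressing human TSHR (HEK293) are dispensed in HBSS/HEPES containing 70 uM RO 20-1724, compound is added, then TSH at EC80 (4 nM final). Antibody in lysis buffer follows, 30 minutes at room temperature before HTRF detection.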

[6] = target: D(1A) dopamine receptor (Homo sapiens) (UniProt P21728); experiment: HTS Assay for Allosteric Agonists of the Human D1 Dopamine Receptor: Primary Screen for Agonists (AID 488981); further: 0% is about no effect
Outline: (§1)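 Tetracycline-induced HEK293 T-REx cells force-coupled to calcium signalling were incubated overnight at 30 C and dye-loaded at room temperature. Calcium flux over 180 s after compound addition flagged agonists; a further 180 s read after EC20 dopamine flagged potentiators.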

[7] = target: D(1A) dopamine receptor (Homo sapiens) (UniProt P21728); experiment: HTS Assay for Allosteric Agonists of the Human D1 Dopamine Receptor: Primary Screen for Potentiators (AID 488982); further: 0% is about no effect
Outline: as §1

[8] = target: D(1A) dopamine receptor (Homo sapiens) (UniProt P21728); experiment: HTS Assay for Allosteric Agonists of the Human D1 Dopamine Receptor: Primary Screen for Antagonists (AID 488983);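 further: calcium flux response to an EC80 dopamine challenge measured with no-wash dye; on the % scale 0 is the no-effect control and ±100 the full control effect; nearly all actives have a fitted effect of over 65% in size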
Outline: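 Screening of inducible HEK293 T-REx D1 cells: compound first, EC80 dopamine 180 s later, each phase read kinetically for calcium over 180 s.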

[9] = Validation screen for small molecules that induce genotoxicity in human embryonic kidney (HEK293T) cells expressing luciferase-tagged ELG1 (AID 493106); further: 0% is about no effect
Outline: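 Reporter-gene quantitative HTS in HEK293T cells carrying luciferase-tagged ELG1, whose level climbs under genotoxic stress. Compound exposure lasts 16 hr at 37 °C before luciferase detection.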

[10] = target: ATPase family AAA domain-containing protein 5 (Homo sapiens) (UniProt Q96QE3); experiment: Validation screen for small molecules that inhibit ELG1-dependent DNA repair in human embryonic kidney (HEK293T) cells expressing luciferase-tagged ELG1 (AID 493107); further: nearly all actives have a fitted effect of over 70% in size; further: potency means the concentration at half of the fitted maximal effect
Outline: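 Quantitative HTS in HEK293T cells carrying luciferase-tagged ELG1, stimulated with 5-fluorouridine alongside compound for 16 hr. Loss of luciferase signal marks inhibition of ELG1 response.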

[11] = target: Thyrotropin-releasing hormone receptor (Homo sapiens) (UniProt P34981); experiment: qHTS for Small Molecule Agonists and Allosteric Enhancers of Human TRH Receptor: Validation Screen for Agonists (AID 493127;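 active means calcium activation more than 3 SD above the typical response in the agonist read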;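 further: intracellular calcium rise by fluo-8 fluorescence before TRH EC20 addition; 0% is about no effect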); settings: TRH receptor agonist cell assay; at 2 µM; stronger effect = higher value
Outline: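 Gq-coupled calcium mobilization in TRHR cells after compound addition, monitored kinetically with fluo-8 dye on an FDSS reader.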

[12] = Nrf2 qHTS screen for inhibitors: Validation (AID 493153; active means well fitted inhibition curve with a large enough effect in the main read-out, with a control signal flat, not every such curve was filed as active); settings: Potency: luciferase luminescence; viability change: measured here: cytotoxicity max response
Outline: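 Dose-response validation uses reporter A549 cells with firefly luciferase under an antioxidant response element. Compounds stay on cells 18-24 h at 37°C, and luminescence indicates Nrf2-driven transcription.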

[13] = qHTS for Inhibitors of Cell Surface uPA Generation: Validation Assay (AID 493164);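 further: RAW 264.7 macrophage cells exposed to compound for 18 h; 0% is about no effect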
Outline: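 RAW 264.7, 4000 cells/well, o/n plating; cpd 7-pt 1:5 dilution 2.45 nM–38.3 uM final; 18 h, 37 C/5% CO2; ATP-Lite, 5 s luminescence exposure.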

[14] = target: Peptidyl-prolyl cis-trans isomerase NIMA-interacting 1 (Homo sapiens) (UniProt Q13526); experiment: qHTS Validation Assay to Find Inhibitors of Pin1 (AID 504536; active means well fitted inhibition curve with a large enough effect in the polarisation, with a control signal flat, not every such curve was filed as active; the % refers to the polarisation;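 further: 0% = full Pin1 enzyme wells and -100% = no-enzyme wells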)
Outline: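 Fluorescence polarization competition: compounds (titration) displace HiFluor-488-labeled Pin1-1b peptide from Pin1 (0.3 uM final) in pH 7.5 HEPES buffer with DTT, 10 min at room temperature; %Activity normalized to no-enzyme wells, curves fitted.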

[15] = target: Phosphoglycerate kinase, glycosomal (Trypanosoma brucei brucei) (UniProt P07378); experiment: qHTS Validation Assay to Find Inhibitors of Phosphoglycerate Kinase (AID 504547);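 further: control wells lack PGK and mark full inhibition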
Outline: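 Substrate/PGK mix plus compound; reaction started with GAPDH (100nM final) to form 1,3-BPG; 60 min RT; Kinase-Glo Plus 10 min; luminescence. TEA 100mM pH 7.6, MgCl2 5mM, Tween-20 0.01%.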

[16] = target: phosphoglycerate mutase (Leishmania major) (UniProt Q4Q090); experiment: qHTS Validation Assay to Find Inhibitors of Phosphoglycerate Mutase (AID 504548);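 further: end-point luminescence from Kinase-GloPlus after the PGAM reaction; series mostly up to about 58 µM; on the % scale 0 is the no-effect control and ±100 the full control effect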
Outline: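 Inhibition of L. major PGAM was assessed by Kinase-GloPlus luminescence following a 45-minute room-temperature reaction with enzyme at 1.25nM final.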

[17] = Inducers of the Endoplasmic Reticulum Stress Response (ERSR) in human glioma: Validation (AID 504836); further: 0% is about no effect
Outline: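 Stably transfected U87-MG human glioma cells carrying a GRP78-based luminescent sensor were seeded at 1000 cells/well, pin-dosed with compounds and incubated 16 h. Luciferase reagent was then added, and end-point luminescence was read after 10 min at room temperature.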

[18] = target: Ubiquitin carboxyl-terminal hydrolase 1 (Homo sapiens) (UniProt O94782); experiment: Inhibitors of USP1/UAF1: Pilot qHTS (AID 504865); further: nearly all actives have a fitted effect of over 35% in size; further: potency means the concentration at half of the fitted maximal effect
Outline: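 Kinetic fluorescence assay: 1nM USP1/UAF1, 15 min compound preincubation, then 150nM Ub-Rho; 480/540 nm.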

[19] = target: DNA dC->dU-editing enzyme APOBEC-3G (Homo sapiens) (UniProt Q9HC16); experiment: qHTS for inhibitors of Vif-A3G interactions: Validation (AID 588379); further: 0% is about no effect
Outline: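 HeLa cells stably expressing Vif and A3G-eYFP, 700 cells/well, incubated overnight at 37 deg C, then exposed to compound overnight at 37 deg C. Inhibition of Vif-mediated degradation read as increased yellow fluorescence (Ex 488/Em 500-530) by laser-scanning cytometry.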

[20] = target: ATP-dependent 6-phosphofructokinase (Trypanosoma brucei brucei) (UniProt O15648); experiment: qHTS Assay to Find Inhibitors of T. brucei phosphofructokinase: hit validation (AID 492961);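 further: luminescence reports ADP formed as PFK phosphorylates fructose-6-phosphate with ATP; series mostly up to about 51 µM; on the % scale 0 is the no-effect control and ±100 the full control effect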
Outline: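 Reaction: 0.1 M triethanolamine pH 8.0, 5 mM MgCl2, F6P 0.5 mM, ATP 0.1 mM, PFK 1.25 nM, 45 min RT. Read-out: ADP-Glo luminescence. Analysis: concentration-response fits, classed by r2 and efficacy.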

Chain of D(1A) dopamine receptor (Homo sapiens) (P21728 whole entry, looked up): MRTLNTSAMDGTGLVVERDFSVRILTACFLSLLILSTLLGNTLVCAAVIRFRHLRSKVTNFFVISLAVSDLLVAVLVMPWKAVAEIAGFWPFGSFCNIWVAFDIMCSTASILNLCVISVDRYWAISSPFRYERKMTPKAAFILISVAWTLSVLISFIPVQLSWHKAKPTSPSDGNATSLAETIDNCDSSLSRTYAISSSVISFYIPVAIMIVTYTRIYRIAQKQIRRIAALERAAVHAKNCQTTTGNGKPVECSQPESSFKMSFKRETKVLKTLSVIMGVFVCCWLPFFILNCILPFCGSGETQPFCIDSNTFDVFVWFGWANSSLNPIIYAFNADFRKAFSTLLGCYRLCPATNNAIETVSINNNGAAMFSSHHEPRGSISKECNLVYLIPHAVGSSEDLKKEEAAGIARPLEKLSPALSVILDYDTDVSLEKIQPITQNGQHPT
Chain of phosphoglycerate mutase (Leishmania major) (Q4Q090 1-553): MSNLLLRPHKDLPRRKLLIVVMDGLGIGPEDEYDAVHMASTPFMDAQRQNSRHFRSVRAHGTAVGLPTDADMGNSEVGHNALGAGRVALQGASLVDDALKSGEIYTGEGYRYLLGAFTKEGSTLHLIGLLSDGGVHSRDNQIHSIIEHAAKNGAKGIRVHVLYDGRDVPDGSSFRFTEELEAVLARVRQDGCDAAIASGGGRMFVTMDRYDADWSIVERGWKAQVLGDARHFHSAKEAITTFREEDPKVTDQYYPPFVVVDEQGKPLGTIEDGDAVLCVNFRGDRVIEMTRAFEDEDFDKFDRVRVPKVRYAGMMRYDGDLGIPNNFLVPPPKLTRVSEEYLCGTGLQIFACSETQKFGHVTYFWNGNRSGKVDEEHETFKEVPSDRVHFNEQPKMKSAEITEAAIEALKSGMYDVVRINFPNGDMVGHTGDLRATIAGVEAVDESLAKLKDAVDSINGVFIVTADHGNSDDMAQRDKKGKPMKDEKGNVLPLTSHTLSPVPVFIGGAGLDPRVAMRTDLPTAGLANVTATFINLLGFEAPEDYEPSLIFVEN
Chain of Thyrotropin-releasing hormone receptor (Homo sapiens) (P34981 whole entry, looked up): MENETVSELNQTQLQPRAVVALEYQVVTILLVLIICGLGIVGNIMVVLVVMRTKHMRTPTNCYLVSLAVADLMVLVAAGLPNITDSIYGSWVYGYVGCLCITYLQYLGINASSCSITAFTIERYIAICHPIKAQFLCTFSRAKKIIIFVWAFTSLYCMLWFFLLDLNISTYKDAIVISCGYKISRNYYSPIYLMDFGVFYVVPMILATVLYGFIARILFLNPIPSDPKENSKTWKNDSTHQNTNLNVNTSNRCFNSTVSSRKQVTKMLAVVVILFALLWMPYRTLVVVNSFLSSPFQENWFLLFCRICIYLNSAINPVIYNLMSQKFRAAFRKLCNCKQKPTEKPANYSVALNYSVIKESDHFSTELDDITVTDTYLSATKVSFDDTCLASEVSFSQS
Chain of Methanococcus maripaludis chaperonin (MmCpn) (Q6LX38 1-543): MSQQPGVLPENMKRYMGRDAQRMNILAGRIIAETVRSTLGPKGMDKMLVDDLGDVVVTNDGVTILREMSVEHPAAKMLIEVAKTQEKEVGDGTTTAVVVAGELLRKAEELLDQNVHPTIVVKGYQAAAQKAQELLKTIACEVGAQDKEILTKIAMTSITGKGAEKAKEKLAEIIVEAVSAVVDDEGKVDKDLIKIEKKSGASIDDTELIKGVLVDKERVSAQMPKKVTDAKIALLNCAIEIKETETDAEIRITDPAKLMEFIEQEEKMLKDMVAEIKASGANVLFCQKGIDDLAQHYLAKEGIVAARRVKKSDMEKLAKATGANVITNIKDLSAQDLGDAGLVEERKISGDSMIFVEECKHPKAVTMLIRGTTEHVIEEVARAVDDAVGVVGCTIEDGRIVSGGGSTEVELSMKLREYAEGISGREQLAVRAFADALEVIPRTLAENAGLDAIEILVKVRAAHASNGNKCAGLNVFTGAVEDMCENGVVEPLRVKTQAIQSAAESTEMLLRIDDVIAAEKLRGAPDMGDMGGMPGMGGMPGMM
Chain of ATPase family AAA domain-containing protein 5 (Homo sapiens) (Q96QE3 whole entry, looked up, the tested form may be a part): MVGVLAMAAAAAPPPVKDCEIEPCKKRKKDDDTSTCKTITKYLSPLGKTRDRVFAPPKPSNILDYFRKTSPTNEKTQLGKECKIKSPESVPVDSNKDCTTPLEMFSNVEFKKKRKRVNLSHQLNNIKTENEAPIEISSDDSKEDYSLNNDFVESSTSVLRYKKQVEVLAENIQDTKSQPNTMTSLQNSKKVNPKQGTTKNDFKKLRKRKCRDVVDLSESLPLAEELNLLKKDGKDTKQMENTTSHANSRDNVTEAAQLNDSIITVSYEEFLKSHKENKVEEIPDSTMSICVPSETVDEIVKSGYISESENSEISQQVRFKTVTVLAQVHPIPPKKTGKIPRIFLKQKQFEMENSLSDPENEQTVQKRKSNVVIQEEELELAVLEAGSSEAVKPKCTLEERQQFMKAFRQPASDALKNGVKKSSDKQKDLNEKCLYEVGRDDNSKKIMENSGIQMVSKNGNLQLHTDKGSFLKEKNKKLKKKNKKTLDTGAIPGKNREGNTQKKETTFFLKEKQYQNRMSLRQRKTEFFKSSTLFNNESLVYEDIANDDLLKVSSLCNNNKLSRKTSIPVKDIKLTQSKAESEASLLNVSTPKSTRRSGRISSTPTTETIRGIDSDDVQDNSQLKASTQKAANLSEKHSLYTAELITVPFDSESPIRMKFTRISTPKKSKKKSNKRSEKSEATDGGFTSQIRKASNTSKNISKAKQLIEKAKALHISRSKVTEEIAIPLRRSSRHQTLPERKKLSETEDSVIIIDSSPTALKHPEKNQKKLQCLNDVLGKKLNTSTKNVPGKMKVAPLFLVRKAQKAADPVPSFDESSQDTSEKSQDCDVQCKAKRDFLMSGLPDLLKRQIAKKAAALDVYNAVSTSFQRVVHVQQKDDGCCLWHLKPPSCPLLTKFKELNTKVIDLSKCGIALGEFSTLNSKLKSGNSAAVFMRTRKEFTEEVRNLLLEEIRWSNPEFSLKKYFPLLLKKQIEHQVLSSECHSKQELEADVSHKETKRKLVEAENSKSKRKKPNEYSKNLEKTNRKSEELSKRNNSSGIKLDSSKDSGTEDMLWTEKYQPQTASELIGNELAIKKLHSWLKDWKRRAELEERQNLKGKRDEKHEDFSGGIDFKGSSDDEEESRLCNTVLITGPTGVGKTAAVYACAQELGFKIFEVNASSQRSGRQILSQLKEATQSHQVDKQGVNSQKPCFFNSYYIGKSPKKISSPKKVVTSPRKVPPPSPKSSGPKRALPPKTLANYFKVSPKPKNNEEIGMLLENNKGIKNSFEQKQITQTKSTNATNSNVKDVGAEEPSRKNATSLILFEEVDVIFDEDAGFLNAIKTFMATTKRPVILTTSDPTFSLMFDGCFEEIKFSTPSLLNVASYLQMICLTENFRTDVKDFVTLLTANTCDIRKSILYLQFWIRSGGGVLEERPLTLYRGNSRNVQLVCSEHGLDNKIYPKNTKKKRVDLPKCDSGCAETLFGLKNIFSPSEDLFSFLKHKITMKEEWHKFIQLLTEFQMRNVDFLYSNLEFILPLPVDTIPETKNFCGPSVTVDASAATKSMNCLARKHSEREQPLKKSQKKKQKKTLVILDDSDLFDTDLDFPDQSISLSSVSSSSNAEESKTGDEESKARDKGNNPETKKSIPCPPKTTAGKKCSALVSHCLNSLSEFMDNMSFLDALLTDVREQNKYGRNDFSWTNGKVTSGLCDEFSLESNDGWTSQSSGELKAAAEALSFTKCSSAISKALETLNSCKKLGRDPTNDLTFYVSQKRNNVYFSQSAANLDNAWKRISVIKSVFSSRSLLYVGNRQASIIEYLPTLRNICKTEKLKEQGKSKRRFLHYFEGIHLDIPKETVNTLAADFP
Chain of Peptidyl-prolyl cis-trans isomerase NIMA-interacting 1 (Homo sapiens) (Q13526 whole entry, looked up): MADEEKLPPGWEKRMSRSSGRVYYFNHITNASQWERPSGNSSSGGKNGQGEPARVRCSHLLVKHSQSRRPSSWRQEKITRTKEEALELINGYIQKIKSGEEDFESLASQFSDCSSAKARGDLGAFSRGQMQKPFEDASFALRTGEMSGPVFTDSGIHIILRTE
Chain of Chromobox protein homolog 1 (Homo sapiens) (P83916 whole entry, looked up): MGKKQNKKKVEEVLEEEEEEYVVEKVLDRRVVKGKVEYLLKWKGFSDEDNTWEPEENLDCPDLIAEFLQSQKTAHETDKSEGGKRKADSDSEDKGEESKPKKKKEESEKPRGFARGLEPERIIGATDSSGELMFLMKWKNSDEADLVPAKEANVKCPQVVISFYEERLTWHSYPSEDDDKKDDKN
Chain of Transient receptor potential cation channel subfamily V member 1 (Homo sapiens) (Q8NER1 whole entry, looked up): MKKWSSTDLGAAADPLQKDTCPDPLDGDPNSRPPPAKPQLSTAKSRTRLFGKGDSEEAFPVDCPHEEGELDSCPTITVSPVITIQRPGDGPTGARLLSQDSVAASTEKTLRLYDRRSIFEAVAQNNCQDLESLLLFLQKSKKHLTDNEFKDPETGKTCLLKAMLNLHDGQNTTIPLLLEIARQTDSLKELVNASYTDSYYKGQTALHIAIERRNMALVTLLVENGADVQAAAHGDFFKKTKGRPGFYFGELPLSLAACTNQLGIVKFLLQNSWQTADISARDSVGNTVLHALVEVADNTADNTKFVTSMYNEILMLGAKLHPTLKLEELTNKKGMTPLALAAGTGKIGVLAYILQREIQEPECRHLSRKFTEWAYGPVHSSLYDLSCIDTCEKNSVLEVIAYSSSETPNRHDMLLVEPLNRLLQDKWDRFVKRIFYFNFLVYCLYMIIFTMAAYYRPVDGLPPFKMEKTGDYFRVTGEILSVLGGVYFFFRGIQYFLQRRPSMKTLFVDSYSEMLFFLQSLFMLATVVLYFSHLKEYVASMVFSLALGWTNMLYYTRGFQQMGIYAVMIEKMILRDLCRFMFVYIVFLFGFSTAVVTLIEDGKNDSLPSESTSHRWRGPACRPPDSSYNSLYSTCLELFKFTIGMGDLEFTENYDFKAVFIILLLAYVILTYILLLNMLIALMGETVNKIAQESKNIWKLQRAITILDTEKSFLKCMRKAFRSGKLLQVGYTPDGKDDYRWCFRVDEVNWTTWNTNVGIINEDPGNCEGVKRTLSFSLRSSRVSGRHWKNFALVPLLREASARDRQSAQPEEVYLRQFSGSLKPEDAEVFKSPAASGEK

NCC1(CC(=O)O)CCCCC1
inactive: Potency [1] | Potency [2] | outcome [3] | outcome [4] | outcome [5] | Potency [6] | Potency [7] | Potency [8] | Potency [9] | Potency [10] | activation [11] 1.12% | Potency [12] | outcome [13] | Potency [14] | Potency [15] | outcome [16] | outcome [17] | Potency [18] | outcome [19]
10.1%: viability change [12]

CC(CCc1ccccc1)NC(C)C(O)c1ccc(O)cc1 (stereo not drawn)
-10.8%: viability change [12]
inactive: Potency [1] | Potency [2] | outcome [3] | outcome [5] | Potency [6] | Potency [7] | Potency [9] | Potency [10] | Potency [12] | outcome [13] | Potency [14] | Potency [15] | outcome [16] | outcome [17] | Potency [18]

Cc1ccc(S(=O)(=O)N[C@@H](CCCCN)C(=O)CCl)cc1
-2.81%: viability change [12]
active: Potency [18] 50.1 µM and 39.8 µM
inactive: Potency [1] | Potency [2] | outcome [3] | outcome [4] | outcome [5] | Potency [6] | Potency [7] | Potency [8] | Potency [9] | activation [11] -0.625% | Potency [12] | Potency [14] | Potency [15] | outcome [16] | outcome [17]

Cc1cccc(C)c1NC1=NCCCS1
inactive: Potency [1] | Potency [2] | outcome [3] | outcome [4] | outcome [5] | Potency [6] | Potency [7] | Potency [8] | Potency [9] | Potency [10] | activation [11] 0.688% | Potency [12] | outcome [13] | Potency [14] | Potency [15] | outcome [16] | outcome [17] | Potency [18]
-1.16%: viability change [12]

C[C@@H]1O[C@@H](O[C@H]2C[C@@H](O)[C@]3(CO)[C@H]4[C@H](O)C[C@]5(C)[C@@H](C6=CC(=O)OC6)CC[C@]5(O)[C@@H]4CC[C@]3(O)C2)[C@H](O)[C@H](O)[C@H]1O
active: Potency [10] 92 nM
inactive: Potency [1] | Potency [2] | outcome [3] | Potency [6] | Potency [7] | Potency [8] | Potency [9] | outcome [13] | Potency [14] | Potency [15] | outcome [16] | outcome [17] | Potency [18]

CC(=O)[C@H]1CC[C@H]2[C@@H]3CC[C@H]4C[C@H](O)CC[C@]4(C)[C@H]3C(=O)C[C@]12C
inactive: Potency [1] | Potency [2] | outcome [3] | outcome [4] | Potency [6] | Potency [7] | Potency [8] | outcome [20] | Potency [9] | Potency [10] | activation [11] 1.5% | outcome [13] | Potency [14] | Potency [15] | outcome [16] | outcome [17] | Potency [18]
